Experimental data reported in PubChem BioAssay (NCATS).
Where “and” joins values, the source holds several entries; their conditions need not be identical. Equal entries are not always repeated. Results filed as inconclusive are left out. Entries that show only a call come without a potency. Calls of active or inactive are those of the source. Unless noted, the call rests on the fitted dose curve; in most records, active means well fitted curve in the direction sought with a large enough effect; inconclusive means small, poorly fitted or top-dose-only effect, or another doubt; inactive means no such curve, though single readings can be large; an effect the other way counts as inactive or inconclusive.

How the values were obtained:
[1] = qHTS assay for measurement of the activity of small molecule inhibitors on Zika virus induced Caspase-3 activity in human iPSC derived neural progenitor cells (hNPCs) (AID 1224857); conditions: hNPCs ZIKV-induced caspase-3/7, Caspase-Glo luminescence, 6 h; series mostly up to 45.7 µM; further: nearly all actives have a fitted effect of over 65% in size
In short: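 hNPCs seeded 350 cells/well, cultured 16–20 h; compounds added 1 h before ZIKV (2 FFU/cell), 37 C 6 h. Caspase-Glo 3/7 luminescence after 30 min RT; % inhibition from induction scaled to uninfected (0%) and infected (100%) wells.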

[2] = qHTS assay for measurement of the activity of small molecule inhibitors on Zika virus induced Caspase-3 activity in human astrocytoma cells (AID 1224859); conditions: SNB-19 ZIKV-induced caspase-3/7, luminescence, 6 h; series mostly up to 45.7 µM
In short: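 Luminescence read-out (Caspase-Glo 3/7, 30 min RT) of caspase activity in SNB-19 cells infected 6 h with ZIKV, 2 FFU/cell, after 1 h compound pretreatment; % inhibition from induction normalised to uninfected (0%) and infected (100%) wells.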

[3] = qHTS assay to identify small molecule inhibitors of chordoma cells - UCH-1 (AID 1259355); conditions: UCH-1 chordoma viability, CellTiter-Glo, 48 h, combination, with auranofin plus four topoisomerase inhibitors; series mostly up to 46.1 µM; further: nearly all actives have a fitted effect of over 55% in size
In short: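 Screening used approved and investigational drugs in 15-point titration against 800 seeded cells per well. A fixed combination of auranofin with camptothecin, doxorubicin, rubitecan and topotecan followed compound addition, and growth was scored by CellTiter-Glo after 48hr.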

[4] = qHTS assay to identify small molecule inhibitors of chordoma cells - UCH-2 (AID 1259356); conditions: UCH-2 chordoma viability, CellTiter-Glo ATP luminescence, 48 h; series mostly up to 46.1 µM
[5] = qHTS profiling for inhibitors of Plasmodium falciparum (DD2) proliferation (AID 743323; call rule not given here); conditions: lower = more inhibition; at 28.7 µM (top of the series) unless noted
In short: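 Parasite proliferation measured via DNA-dye fluorescence, as uninfected erythrocytes lack DNA. Cultures at 0.3% parasitemia and 2.5% hematocrit incubated 72 h with compound; signal scaled between vehicle and 0.29 uM artemisinin wells.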

[6] = qHTS profiling for inhibitors of Plasmodium falciparum (HB3) proliferation (AID 743324); conditions: Plasmodium falciparum HB3 blood-stage proliferation; at 28.7 µM (top of the series) unless noted
In short: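 SYBR Green fluorescence (485 ex/535 em) of lysed cultures, incubated overnight at room temperature in the dark, quantifies parasite DNA. Infected erythrocytes at 0.3% parasitemia and 2.5% hematocrit were exposed 72 h; values normalized to DMSO and 0.29 uM artemisinin controls.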

Compound | outcome [1] | outcome [2] | Potency [3] | outcome [4] | activity, percent of control [5] | remaining proliferation (% of control), lower = more inhibition [6]
CC1(C)CO[C@@H](CC(=O)O)CN1 | inactive | inactive | inactive | inactive | – | –
O=Cc1ccccc1C=O | inactive | inactive | inactive | inactive | – | –
NS(=O)(=O)c1cc2c(cc1C(F)(F)F)NC(Cc1ccccc1)NS2(=O)=O (stereo not given) | inactive | inactive | inactive | inactive | – | –
CC1CC(OC(=O)C(O)c2ccccc2)CC(C)(C)N1C (stereo not given) | inactive | inactive | inactive | inactive | – | –
CC(C)(C)NCC(O)COc1ccc(NC(=O)NC2CCCCC2)cc1 (stereo not given) | inactive | inactive | inactive | inactive | – | –
C#CCN(C)Cc1ccccc1 | inactive | inactive | inactive | inactive | – | –
O=C(O)[C@H](O)c1ccccc1 | inactive | inactive | inactive | inactive | – | –
Nc1ccc(S(=O)(=O)Nc2ccccc2)cc1 | inactive | inactive | inactive | inactive | – | –
O=C(O)CC(O)C(=O)O (stereo not given) | inactive | inactive | inactive | inactive | – | –
NC(=O)N/N=C/c1ccc([N+](=O)[O-])o1 | inactive | inactive | inactive | inactive | – | –
Nc1ncnc2c1ncn2[C@@H]1O[C@H](CO)[C@@H](O)[C@H]1O | inactive | inactive | inactive | inactive | – | –
CCC(=O)Nc1ccc(O)cc1 | inactive | inactive | inactive | inactive | – | –
Cc1ccc(C(C)C)cc2c(C)ccc1-2 | inactive | inactive | inactive | inactive | – | –
C[C@]12CC[C@@H]3c4ccc(O)cc4CC[C@H]3[C@@H]1CC[C@@H]2OC(=O)CCC1CCCC1 | inactive | inactive | inactive | inactive | – | –
CC(C)(C)C(=O)C(Oc1ccc(Cl)cc1)n1ccnc1 (stereo not given) | inactive | inactive | inactive | inactive | – | –
NC1CCN(c2cccc(Cl)n2)CC1 | inactive | inactive | inactive | inactive | – | –
Cn1cc[nH]c1=S | inactive | inactive | inactive | inactive | – | –
CSc1ccc2c(c1)C(N1CCN(C)CC1)Cc1ccccc1S2 (stereo not given) | inactive | inactive | inactive | inactive | – | –
C=CCn1c(=O)n([C@@H]2O[C@H](CO)[C@@H](O)[C@H]2O)c2nc(N)[nH]c(=O)c21 | inactive | inactive | inactive | inactive | – | –
NC(CSCC(=O)O)C(=O)O (stereo not given) | inactive | inactive | inactive | inactive | – | –
OC[C@H]1O[C@@H](O[C@@H]2[C@@H](CO)O[C@](O)(CO)[C@H]2O)[C@H](O)[C@@H](O)[C@H]1O | inactive | inactive | inactive | inactive | – | –
Cc1ccc2nc(N)[nH]c(=O)c2c1Sc1ccncc1 | inactive | inactive | inactive | inactive | – | –
O=S(=O)(O)c1cc(I)c(O)c2ncccc12 | inactive | inactive | inactive | inactive | – | –

Compound | outcome [1] | outcome [2] | Potency [3] | outcome [4] | activity, percent of control [5] | remaining proliferation (% of control), lower = more inhibition [6]
CC1=C(C/C=C(\C)CCC[C@H](C)CCC[C@H](C)CCCC(C)C)C(=O)c2ccccc2C1=O | inactive | inactive | inactive | inactive | – | –
CCCCC(CC)COC(=O)c1ccccc1O (stereo not given) | inactive | inactive | inactive | inactive | – | –
CC(=O)O[C@@]12CO[C@@H]1C[C@H](O)[C@@]1(C)C(=O)[C@H](O)C3=C(C)[C@@H](OC(=O)[C@H](O)[C@@H](NC(=O)OC(C)(C)C)c4ccccc4)C[C@@](O)([C@@H](OC(=O)c4ccccc4)[C@H]21)C3(C)C | inactive | inactive | inactive | – | 14.2% and 11.9% | 0.549% and 1.1%
NC(=O)c1ncn([C@@H]2O[C@H](CO)[C@@H](O)[C@H]2O)n1 | inactive | inactive | – | inactive | – | –
CC1=C(CC(=O)O)c2cc(F)ccc2/C1=C\c1ccc(S(C)=O)cc1 (stereo not given) | inactive | inactive | inactive | inactive | – | –
CC1=C(/C=C/C(C)=C/C=C/C(C)=C/C(=O)O)C(C)(C)CCC1 | – | inactive | – | – | – | –
OCCN1CCN(CCCN2c3ccccc3Sc3ccc(Cl)cc32)CC1 | inactive | inactive | – | inactive | – | –
Nc1cc(=O)[nH]c(N)n1 | – | inactive | – | – | – | –
CC1(C)S[C@@H]2[C@H](NC(=O)Cc3ccccc3)C(=O)N2[C@H]1C(=O)O (tested in a mixture with another compound) | inactive | inactive | inactive | inactive | – | –
N[C@@H](CSCCCO)C(=O)O | inactive | inactive | inactive | inactive | – | –
CC1(C)Oc2ccc(C#N)cc2[C@@H](N2CCCC2=O)[C@@H]1O | inactive | inactive | inactive | inactive | – | –
CCN(CC)C(C)CN1c2ccccc2Sc2ccccc21 (stereo not given) | inactive | inactive | – | inactive | – | –
O=C1N=C(O)CN1/N=C/c1ccc(-c2ccc([N+](=O)[O-])cc2)o1 | inactive | inactive | – | inactive | – | –
OCc1cc(C(O)CNCCCCCCOCCCCc2ccccc2)ccc1O (stereo not given) | inactive | inactive | – | inactive | – | –
C[C@]12C[C@H](O)[C@H]3[C@@H](CCC4=CC(=O)CC[C@@]43C)[C@@H]1CC[C@@H]2C(=O)CO | inactive | inactive | – | inactive | – | –
CNCC(O)c1ccc(O)c(O)c1 (stereo not given) | – | inactive | – | – | – | –
CC(CN1c2ccccc2Sc2ccccc21)N(C)C (stereo not given) | inactive | inactive | – | inactive | – | –
CN1[C@@H]2CC(OC(=O)[C@H](CO)c3ccccc3)C[C@H]1[C@@H]1O[C@@H]12 (stereo not given in full) | inactive | inactive | inactive | inactive | – | –
O=C(CCCN1CCN(c2ccccn2)CC1)c1ccc(F)cc1 | inactive | inactive | inactive | inactive | – | –
CC[C@H]1CN2CCc3cc(OC)c(OC)cc3[C@@H]2C[C@@H]1C[C@H]1NCCc2cc(OC)c(OC)cc21 | – | inactive | – | – | – | –
CC(CN(C)C)CN1c2ccccc2CCc2ccccc21 (stereo not given) | inactive | inactive | – | inactive | – | –
CC(C(O)c1ccc(O)cc1)N1CCC(Cc2ccccc2)CC1 (stereo not given) | inactive | inactive | – | inactive | – | –
